Reference: the supplement of paper PMC12632987

B1: uchl1_155_7500 (protein)
chain: GTTVTVTVTGTASDGTTHTLTKTFEGLTSSVADMEALREAILAMLLELAAKVDGDIKLTVNVRNATANQAVGIGTAVRRAASEAGKKTGKTIDVDITGLP
B2: uchl1_143_7493 (protein)
chain: GAPAEEVVVLELTIEETDTPEEIRAKITAAIEEAVATGKPSVVVITVPPDPNVRVTVGNAAKRAVREAAKAHGDQIKDLRVVARDAETGKEQLLAEVVNP
B3: uchl1_155_7496 (protein)
chain: MLRVRVTITGTNADGTTLTRELELEIENPTLEKIQEAAREIAEAVREFALAVDGPVEVRVEVSADRRLHAASFSQALRRALREVAKETGKEITLDVRGVP
B4: uchl1_155_7501 (protein)
chain: MATVTVTATGTAPDGTTHTLTKTFEGITSSVEDLLALREAVLALLVELAKKVKGDVDVVVEVSNADANTRVGIGTAVRRAASEAGKQTGLTVSVTIREVA
B5: uchl1_155_7495 (protein)
chain: MLEVEVEVVARRPDGTVARERFRFRTEEITPENRRALAERVAERVREFVERHGGDVDVTVRIRSPSQIARASLYRAIRIRLREVAKELGVEVTVRAEPVP
B6: uchl1_143_7492 (protein)
chain: GAAAVPVLRVEITVTRDTTPEELRARLEAAVREAAARKAALEVTITVPPDPNLKLMVNTVARRVARRAAREYADTLPRLTINARDAETGKTQVVAEAVNP
B7: uchl1_143_7487 (protein)
chain: AVEVIELSPEEVAAWLALPDEEALAALEAVLEAAVDRGVDTLVRIPAPEDANDRLRLNTLVRRAARRVAAAHADRIDSVTISQEKDPNGPPRLVVSIRVK
B8: uchl1_155_7499 (protein)
chain: GTTVTVTATGTAADGTTHTLTKTFEGITSSVEDMLALRDEILAMLLELAAKVDGDIDLKVDVSNATANQAVGIGTAVRRAASEAGKETGLTINVDITGLP
B9: uchl1_143_7489 (protein)
chain: EVRVLDVSEAEVAEILALSPEEAVAAIYARLSAAIALGVDTEVRFPAPERANDRLRLGTAVRRAARRAARDHADEIADVVIYNERDPDERPRLVVRITRK
B10: uchl1_155_7497 (protein)
chain: MTTVTVVVTGTSPDGTTVTKTKTFEGLTSSVADLEALREAMKAMIVETAKEVKGDVDVTVNVTNATANQAVGIGTAARRAANEAGKETGLTVSLTLVGVP
B11: uchl1_143_7494 (protein)
chain: GPVVEPVVVIELRIERTDTPEEIRAKIRAAVEEAVATGKPTVIEITVPADANMRLTVSTSARRVAREAAKEHPDKIKDLRIYARDEETGKRQLIAEVIKE
B12: uchl1_155_7498 (protein)
chain: GTTVTVTATGTAADGTVVTSTTTFTGLTSSVADMQALQAAILAQLLAVAAQVDGDIDLAVTVSNATANQAVGIGTAVRRAASQAGKQTGLTINVTLTGAP
B13: uchl1_143_7491 (protein)
chain: GLDNLEVETVEIEVSEEDTPEELAARLREVIEEALAKGKALRIILTVPPDPNVRLMVNTVARRVLREFAQEHRDELKYVEIYARDEETGKEQLLAEFVNP
B14: uchl1_143_7488 (protein)
chain: EVKVIELSPEEVAEILSLSDEEALARLKEIIEAAVELGVDTEIRIPAPEDANDRLRLHTLVKRAAREVAKKYADKIDSVEIYQELDPNARPRIVVRITVK
B15: uchl1_155_7502 (protein)
chain: MRTVRITIDVTLPDATETVEVTLERTVSDKPEDREALAEEVAATVDAILAQGKNVRLTVTVTVPDKMVVAASLYQAIRRRVRAVARRHGAEVVITAEVVP
B16: uchl1_143_7490 (protein)
chain: SSSDLPVEEVTITVTLDDTPEQIRARLRAAIEAAVAAGRALRINITVPADPNMRLMVNTVARRVAREVARAHADRVRHVEIYATDAATGKTDLLAEVVNP

Target: UCHL1, P09936
Sequence (P09936 whole entry, looked up, the tested form may be a part): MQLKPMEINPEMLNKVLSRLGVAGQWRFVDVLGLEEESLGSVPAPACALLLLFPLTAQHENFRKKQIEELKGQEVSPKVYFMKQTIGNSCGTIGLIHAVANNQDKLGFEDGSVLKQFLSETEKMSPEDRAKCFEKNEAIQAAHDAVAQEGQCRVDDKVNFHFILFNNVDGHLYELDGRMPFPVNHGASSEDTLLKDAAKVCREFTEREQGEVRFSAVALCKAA
Experiment: median log2 fold change of GCK-ALFA target abundance (FLAG IP / Myc IP barcode read proportion) (log2 ratio); each designed protein is fused to an ALFA-tag nanobody in HEK293 cells to bring the named protein to FLAG-tagged glucokinase (GCK); Myc marks an untargeted standard; higher = target protein stabilised (more abundant)
Details: target protein: 3xFLAG-MCP-GCK-ALFA reporter; HEK293 landing pad (RPLP)
Method in brief: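 HEK293 landing-pad cells received a recombined binder library fused to the ALFA nanobody and were induced with 2 μg mL^−1 doxycycline, then transfected with a plasmid encoding a FLAG-tagged target and a Myc-tagged standard. Lysates were collected after 48 h for anti-FLAG and anti-Myc immunoprecipitation, and the circular RNA barcodes were reverse transcribed, amplified and sequenced. Target abundance for each binder is the median log2 ratio of FLAG to Myc barcode read proportions. Barcodes had to reach a proportion of at least 10^−7 in both replicates, each binder needed at least 3 barcodes per replicate, a pseudocount of 10^−6 was applied, and the two replicates were pooled.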

Binder | median log2 fold change
B1 | 0.302
B2 | 0.229
B3 | 0.0376
B4 | 0.237
B5 | -0.0429
B6 | 0.184
B7 | 0.226
B8 | 0.302
B9 | 0.144
B10 | 0.314
B11 | 0.397
B12 | 0.16
B13 | 0.302
B14 | 0.21
B15 | -0.0533
B16 | 0.232
